Here are results for 11 molecules from PubChem BioAssay (NCATS).

Assay [1] in a line: qHTS of pediatric cancer cell lines to identify multiple opportunities for drug repurposing: Confirmatory screen for NB1643 cells (AID 1347109). Note: nearly all actives have a fitted effect of over 45% in size. Note: potency is the fitted concentration of half-maximal effect. A digest of the protocol: (§1)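 Cells (500-1,000/well) rested 5 h, then received compounds for 48 h; metabolically active cells were measured by CellTiter-Glo luminescence. Final concentrations spanned up to 46 µM (MIPE, 11-point) or 0.59 nM-46 µM (NPC, 8-point) in primary screens, 11-point in follow-ups.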
A general note: qHTS replaces the single test concentration by a dilution series.

Assay [2] can be described thus: qHTS of pediatric cancer cell lines to identify multiple opportunities for drug repurposing: Confirmatory screen for A673 cells (AID 1347110).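 Note: cells exposed to compound for 48 h before the viability read; nearly all actives have a fitted effect of over 65% in size.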 Note: potency is the fitted concentration of half-maximal effect. A digest of the protocol:
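Forty-eight-hour viability assay. Follow-up compounds ran at 11-point dilutions; positive control bortezomib at 2.3 uM final, neutral control DMSO.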

A short description of assay [3]: qHTS of pediatric cancer cell lines to identify multiple opportunities for drug repurposing: Confirmatory screen for SK-N-MC cells (AID 1347111).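 Note: potency is the fitted concentration of half-maximal effect; cells exposed to compound for 48 h before the readout; nearly all actives have a fitted effect of over 70% in size.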 A digest of the protocol:
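Seed 500-1,000 cells/well; rest 5 h at 37 degrees C. Pin-transfer compounds, 11-point titration. Incubate 48 h. Add CellTiter-Glo, 15 min RT, read luminescence.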

Assay [4] in a line: qHTS of pediatric cancer cell lines to identify multiple opportunities for drug repurposing: Confirmatory screen for BT-12 cells (AID 1347112). Note: potency is the fitted concentration of half-maximal effect.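 Note: viability read after 48 h of compound exposure; nearly all actives have a fitted effect of over 55% in size.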 A digest of the protocol: as §1
Assay [5] in a line: qHTS of pediatric cancer cell lines to identify multiple opportunities for drug repurposing: Confirmatory screen for LAN-5 cells (AID 1347113). Note: nearly all actives have a fitted effect of over 65% in size. Note: potency is the fitted concentration of half-maximal effect. Summed up:
as §1

Assay [6] can be described thus: qHTS of pediatric cancer cell lines to identify multiple opportunities for drug repurposing: Confirmatory screen for BT-37 cells (AID 1347117). Note: nearly all actives have a fitted effect of over 55% in size. Note: potency is the fitted concentration of half-maximal effect. A digest of the protocol: as §1
Assay [7] is described as follows: qHTS of pediatric cancer cell lines to identify multiple opportunities for drug repurposing: Confirmatory screen for TC32 cells (AID 1347118).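 Note: potency is the fitted concentration of half-maximal effect; cells exposed to compound for 48 h before the read; nearly all actives have a fitted effect of over 65% in size.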 A digest of the protocol:
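qHTS, TC32, 48 h drug treatment, CellTiter-Glo luminescence as a proxy for metabolically active cells; primary top concentration 46 µM (MIPE 11-pt, NPC 8-pt); confirmatory 11-pt.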

The nature of assay [8]: qHTS of pediatric cancer cell lines to identify multiple opportunities for drug repurposing: Confirmatory screen for MG 63 (6-TG R) cells (AID 1347119). Note: nearly all actives have a fitted effect of over 55% in size. Note: potency is the fitted concentration of half-maximal effect. A digest of the protocol:
as §1

Assay [9] can be described thus: qHTS of pediatric cancer cell lines to identify multiple opportunities for drug repurposing: Confirmatory screen for Rh41 cells (AID 1347123).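 Note: 48 h compound exposure; nearly all actives have a fitted effect of over 60% in size.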 Note: potency is the fitted concentration of half-maximal effect. A digest of the protocol:
as §1

A short description of assay [10]: qHTS of pediatric cancer cell lines to identify multiple opportunities for drug repurposing: Confirmatory screen for Rh30 cells (AID 1347126). Note: nearly all actives have a fitted effect of over 55% in size. Note: potency is the fitted concentration of half-maximal effect. A digest of the protocol: as §1
Assay [11] in a line: qHTS of pediatric cancer cell lines to identify multiple opportunities for drug repurposing: Confirmatory screen for Saos-2 cells (AID 1347127). Note: nearly all actives have a fitted effect of over 60% in size. Note: potency is the fitted concentration of half-maximal effect. Summed up:
as §1

A short description of assay [12]: qHTS of pediatric cancer cell lines to identify multiple opportunities for drug repurposing: Confirmatory screen for OHS-50 cells (AID 1347128). Note: potency is the fitted concentration of half-maximal effect. A digest of the protocol:
as §1

A short description of assay [13]: qHTS of pediatric cancer cell lines to identify multiple opportunities for drug repurposing: Confirmatory screen for SK-N-SH cells (AID 1347129).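 Note: cells exposed to compound for 48 h before viability read; nearly all actives have a fitted effect of over 60% in size.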 Note: potency is the fitted concentration of half-maximal effect. Summed up: as §1
A short description of assay [14]: qHTS of pediatric cancer cell lines to identify multiple opportunities for drug repurposing: Confirmatory screen for NB-EBc1 cells (AID 1347115).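 Note: cells exposed to compound for 48 h before the viability read; nearly all actives have a fitted effect of over 45% in size.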 Note: potency is the fitted concentration of half-maximal effect. A digest of the protocol:
as §1

A short description of assay [15]: qHTS of pediatric cancer cell lines to identify multiple opportunities for drug repurposing: Confirmatory screen for U-2 OS cells (AID 1347122). Note: nearly all actives have a fitted effect of over 65% in size. Note: potency is the fitted concentration of half-maximal effect. Summed up:
as §1

Assay [16] in a line: qHTS of pediatric cancer cell lines to identify multiple opportunities for drug repurposing: Confirmatory screen for RD cells (AID 1347124). Note: potency is the fitted concentration of half-maximal effect. Summed up: as §1
Assay [17] is described as follows: qHTS of pediatric cancer cell lines to identify multiple opportunities for drug repurposing: Confirmatory screen for Rh18 cells (AID 1347125). Note: nearly all actives have a fitted effect of over 55% in size. Note: potency is the fitted concentration of half-maximal effect. A digest of the protocol: as §1
A short description of assay [18]: qHTS of pediatric cancer cell lines to identify multiple opportunities for drug repurposing: Confirmatory screen for control Hh wild type fibroblast cells (AID 1347121). Note: nearly all actives have a fitted effect of over 70% in size. Note: potency is the fitted concentration of half-maximal effect. Summed up:
as §1

The nature of assay [19]: qHTS of pediatric cancer cell lines to identify multiple opportunities for drug repurposing: Confirmatory screen for DAOY cells (AID 1347114). Note: nearly all actives have a fitted effect of over 65% in size. Note: potency is the fitted concentration of half-maximal effect. A digest of the protocol: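 Viability measured as metabolically active cells via CellTiter-Glo luminescence following 48 hours of compound exposure, 11-point dilutions in confirmatory testing. 500-1,000 cells/well plated 5 hours before dosing; controls were DMSO and 2.3 µM bortezomib.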

Another assay deals with Furin (Homo sapiens) (UniProt P09958). In words: Furin counterscreen qHTS for Zika virus inhibitors (AID 1347149).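 Note: purified recombinant full-length human furin enzyme at 5 nM; fluorescence gain from furin cutting a BOC-RVRR-AMC peptide substrate over 15 min; top concentration of the series differs between compounds; plate controls were no-inhibitor control for no effect and no-enzyme control for full effect; nearly all actives have a fitted effect of over 70% in size.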 Summed up:
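Counterscreen measures cleavage of 2 microM BOC-RVRR-AMC, below its ~15 microM Km, by 5 nM full-length human furin at pH 7.0 after a 15-min compound preincubation. Inhibition derives from the 15-min fluorescence increase at 37C.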

Inconclusive results are not listed. Values without a mark were called inactive. Active and inactive are the calls of the source. Calls come from the whole dose curve; as a rule, active = well fitted curve in the direction sought with a large enough effect; inconclusive = small, poorly fitted or top-dose-only effect, or another doubt; inactive = no such curve, though single readings can be large; an effect the other way counts as inactive or inconclusive.

Chain of Furin (Homo sapiens) (P09958 whole entry, looked up): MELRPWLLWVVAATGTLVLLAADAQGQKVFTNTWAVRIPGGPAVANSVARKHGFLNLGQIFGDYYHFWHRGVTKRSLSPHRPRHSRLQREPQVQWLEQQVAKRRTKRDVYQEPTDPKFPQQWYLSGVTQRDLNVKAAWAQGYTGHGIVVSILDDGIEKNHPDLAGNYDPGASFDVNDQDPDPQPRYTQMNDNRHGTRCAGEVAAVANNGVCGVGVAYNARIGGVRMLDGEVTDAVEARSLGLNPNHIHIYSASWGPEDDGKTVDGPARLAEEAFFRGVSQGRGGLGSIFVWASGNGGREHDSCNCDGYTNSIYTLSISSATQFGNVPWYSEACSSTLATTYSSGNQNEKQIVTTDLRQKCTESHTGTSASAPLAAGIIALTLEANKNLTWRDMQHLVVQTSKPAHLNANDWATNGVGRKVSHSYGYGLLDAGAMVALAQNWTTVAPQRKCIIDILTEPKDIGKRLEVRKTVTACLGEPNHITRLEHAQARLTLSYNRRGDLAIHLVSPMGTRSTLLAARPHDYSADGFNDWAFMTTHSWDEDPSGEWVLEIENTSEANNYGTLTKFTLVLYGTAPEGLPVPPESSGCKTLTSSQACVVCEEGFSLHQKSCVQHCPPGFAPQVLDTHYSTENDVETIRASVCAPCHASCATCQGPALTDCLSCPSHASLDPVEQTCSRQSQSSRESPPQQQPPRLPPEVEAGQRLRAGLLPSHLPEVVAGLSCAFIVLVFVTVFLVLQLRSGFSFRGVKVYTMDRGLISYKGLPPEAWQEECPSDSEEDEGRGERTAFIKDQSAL

Turning to `C[C@@H]1O[C@@H](O[C@H]2CC[C@@]3(C)[C@H](CC[C@@H]4[C@H]3C[C@@H](O)[C@]3(C)[C@@H](C5=CC(=O)OC5)CC[C@]43O)C2)C[C@H](O)[C@@H]1O[C@H]1C[C@H](O)[C@H](O[C@H]2C[C@H](O)[C@@H](O)[C@@H](C)O2)[C@H](C)O1` (stereo in doubt), the Potency is 339 nM (active) in assay [1]; 427 nM (active) in [2]; 269 nM (active) in assay [3]; 170 nM (active) in assay [4]; 302 nM (active) in assay [5]; 95.5 nM (active) in [6]. The Potency in assay [7] is 170 nM (active); in [8] it was 75.9 nM (active); in [9] it was 107 nM (active); in assay [10], 339 nM (active); in [11] it was 1910 nM (active); in [13] it was 215 nM (active). Further, the Potency entry in assay [12] is “inactive”.

In the case of `C=CC(=O)Nc1cccc(Sc2nc(Nc3ccc(N4CCN(C)CC4)cc3)ncc2Cl)c1`, the Potency in assay [1] was 8270 nM (active); in assay [2], 4140 nM (active); in assay [3] it was 1040 nM (active); in assay [4] it was 23300 nM (active); in assay [14] it was 18500 nM (active); in [6], 13100 nM (active). Moreover, the Potency is 737 nM (active) in assay [7]; 18500 nM (active) in assay [8]; 16500 nM (active) in assay [15]; 10400 nM (active) in assay [9]; 5850 nM (active) in assay [16]; 16500 nM (active) in assay [17]. The Potency in [10] was 9270 nM (active); in assay [11], 16500 nM (active); in assay [12], 14700 nM (active); in assay [13] it was 9350 nM (active).

For `CC(=O)N1CCN(c2ccc(OCc3nn(C)c(C)c3-c3cccc4c(CCCOc5cc(C)c(Cl)c(C)c5)c(C(=O)O)n(Cc5cccnc5)c34)cc2)CC1`, the Potency result in assay [1], in assay [4], in assay [18], in [15], in assay [16] and in [17] was “inactive” in each case. The Potency result in [10] and in assay [13] was “inactive” throughout. Moreover, in assay [2], the Potency is 18500 nM (active).

Regarding `Nc1ncnc2c1ncn2[C@@H]1O[C@H](CO)[C@@H](O)[C@@H]1O`, the Potency in [1] is 14700 nM (active); in assay [3], 8270 nM (active); in assay [6], 14700 nM (active); in [7] it was 7370 nM (active); in assay [15] it was 10400 nM (active); in [9] it was 14700 nM (active). For the same molecule, the Potency was 11700 nM (active) in assay [10] and 9270 nM (active) in assay [11]. In addition, the Potency result in [2], in [19] and in assay [13] was “inactive” each time.

As for `COc1ccc(-c2ccc3ncc4c(c3c2)n(-c2ccc(N3CCNCC3)c(C(F)(F)F)c2)c(=O)n4C)cn1`, the Potency was 1040 nM (active) in [1]; 131 nM (active) in [2]; 82.7 nM (active) in assay [3]; 7370 nM (active) in assay [4]; 928 nM (active) in assay [14]; 208 nM (active) in [6]. Besides, the Potency in [7] is 32.9 nM (active); in assay [8], 32.9 nM (active); in assay [18] it was 10400 nM (active); in assay [15], 465 nM (active); in assay [9], 58.5 nM (active); in assay [16], 185 nM (active). Besides, the Potency was 414 nM (active) in [17], 293 nM (active) in assay [10], 369 nM (active) in assay [12] and 132 nM (active) in [13]. Moreover, the activity change, negative = inhibition with Furin (Homo sapiens) is -10.9% [at 5.45 µM].

For `Nc1ccc(-c2ccc3ncc4ccc(=O)n(-c5cccc(C(F)(F)F)c5)c4c3c2)cn1`, the Potency in assay [1] was 369 nM (active); in assay [2] it was 185 nM (active); in assay [3], 131 nM (active); in assay [19] it was 3690 nM (active); in assay [14], 293 nM (active); in assay [6], 117 nM (active). The Potency is 73.7 nM (active) in assay [7]; 20.8 nM (active) in assay [8]; 185 nM (active) in assay [15]; 36.9 nM (active) in assay [9]; 233 nM (active) in assay [16]; 928 nM (active) in assay [17]. For the same molecule, the Potency is 329 nM (active) in assay [10], 329 nM (active) in [11], 261 nM (active) in assay [12] and 296 nM (active) in assay [13].

With `C[C@@H]1C[C@H]2[C@@H]3CCC4=CC(=O)C=C[C@]4(C)[C@@]3(F)[C@@H](O)C[C@]2(C)[C@@]1(O)C(=O)CO`, the Potency result in [1], in assay [2], in [4], in [5], in assay [14] and in [6] was “inactive” each time. Moreover, the Potency entry in [8], in assay [18], in assay [15], in assay [9], in [16] and in [10] was “inactive” each time. Also, the Potency entry in assay [11], in assay [12] and in [13] was “inactive” in each case.

Consider `CSc1cccc(Nc2ncc3cc(-c4c(Cl)cccc4Cl)c(=O)n(C)c3n2)c1`, for which the Potency was 2930 nM (active) in assay [1]; 2080 nM (active) in [2]; 2610 nM (active) in assay [3]; 2080 nM (active) in assay [14]; 4140 nM (active) in [6]; 2930 nM (active) in [7]. Further, the Potency in [8] was 1850 nM (active); in [15], 3290 nM (active); in assay [9] it was 465 nM (active); in [16], 369 nM (active); in assay [17], 3290 nM (active); in [10], 6570 nM (active). Also, the Potency was 2330 nM (active) in assay [11], 4650 nM (active) in assay [12] and 2640 nM (active) in assay [13].

`CCOC(=O)[C@H](CCc1ccccc1)N[C@@H](C)C(=O)N1CCCC1C(=O)O` (stereo partly specified): the Potency in assay [1] was 7370 nM (active); in [2], 4140 nM (active); in [3] it was 14700 nM (active); in assay [7] it was 7370 nM (active); in assay [9] it was 9270 nM (active); in assay [16] it was 13100 nM (active). In addition, the Potency in assay [17] is 13100 nM (active); in [10], 7370 nM (active); in assay [11], 11700 nM (active). The Potency result (in [19]; in assay [13]; with Furin (Homo sapiens)) was “inactive” throughout.

Regarding `C=C1[C@H](n2cnc3c(=O)[nH]c(N)nc32)C[C@H](O)[C@H]1CO`, the Potency result in [1], in [2], in [4], in assay [14], in assay [6] and in assay [8] was “inactive” throughout. Moreover, the Potency entry in [18], in [15], in assay [9], in assay [16], in assay [17] and in [10] was “inactive” in each case. Moreover, the Potency result in assay [11], in assay [12] and in assay [13] was “inactive” throughout. In addition, the Potency in assay [3] was 7370 nM (active); in assay [7], 8270 nM (active).

For the molecule `CC[C@]1(O)C[C@H]2CN(CCC3=c4ccccc4=N[C]3[C@@](C(=O)OC)(c3cc4c(cc3OC)N(C)[C@H]3[C@@](O)(C(N)=O)[C@H](O)[C@]5(CC)C=CCN6CC[C@]43[C@@H]65)C2)C1`, the Potency is 104 nM (active) in assay [1]; 58.5 nM (active) in assay [2]; 117 nM (active) in assay [3]; 147 nM (active) in [4]; 261 nM (active) in assay [19]; 73.7 nM (active) in [6]. The Potency is 104 nM (active) in assay [7]; 261 nM (active) in assay [8]; 928 nM (active) in assay [15]; 369 nM (active) in assay [16]; 46.5 nM (active) in assay [11]; 1180 nM (active) in [13]. In addition, the Potency result in assay [18], in assay [17] and in assay [10] was “inactive” in each case.
